Screening data deposited in PubChem BioAssay by several laboratories.
Rows were chosen to be rich in hits. Some 3.3% of all compounds tested hit in one or more screens of this group.
Cl transport mod: modulators of human KCC2 chloride dependent transport; KCC2 cells, thallium flux FluoZin-2 fluorescence; B-score of Tl+ flux slope (higher = more flux/activation; lower = inhibition) at 10 µM; 190,000 compounds, 2.2% hits;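 active means thallium flux slope and its plate-corrected score both differing from the plate sample mean at a set confidence after two filtering rounds, in either direction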;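 further: slope of fluorescence scaled to starting intensity during 10 to 20 s after thallium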
Efflux pump mplx: blocks antifungal efflux pumps in multiplex yeast assay; S. cerevisiae Candida pump triplex, Nile Red efflux; inhibition, % at 10 µM; 330,000 compounds, 0.44% hits; AID 485275;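 active means plate passing quality check with inhibition over a set limit, or well fluorescence over plate mean plus 4 SD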;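 further: Nile Red retained in pooled yeast measured as flow cytometry median fluorescence; 0% = buffer negative control and 100% = Enniatin B positive control; higher means more Nile Red kept so more efflux inhibition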
PHOSPHO1 inh: inhibitors of human PHOSPHO1 phosphatase; recombinant PHOSPHO1, absorbance phosphatase assay; inhibition, % at 13.3 µM; 290,000 compounds, 1.1% hits; AID 1565; in the data active means inhibition above about 60%
Cardio protect: modulators protecting cardiomyocytes from myocardial damage; H9c2 cardiomyocytes, H2O2 injury protection, ATPLite, 2 h; protection from H2O2 cell death, % at 20 µM; 360,000 compounds, 0.63% hits; AID 588492;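 active means compounds giving at least 50% protection of heart cells from peroxide-induced death in the single-dose screen, raw or plate-pattern-corrected value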;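 further: 0% = DMSO wells with peroxide and 100% = DMSO wells without peroxide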
Calb FLC: affects C. albicans growth with fluconazole | C. albicans CaCi-2 (fluconazole-resistant clinical isolate) + fluconazole, Alamar Blue growth, 48 h | growth inhibition, % (no concentration beside the values) | 300,000 compounds, 0.57% hits;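 active means growth inhibition above about 58% in most replicates, limit read from the data, passing the limit was not always enough; inconclusive means exactly half the replicates above a set limit; inactive means most replicates below a set limit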;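 further: all wells also contain fluconazole at 8 µg/ml as a sub-toxic cotreatment; 0% = median of DMSO wells and 100% = median of geldanamycin control wells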
KCC2 secondary: KCC2 (human) modulation, secondary assay; shares compounds with Cl transport mod; normalised thallium flux (F/F0 slope) at 10 µM; 3,700 compounds, 15% hits; HEK293-KCC2, thallium flux, FluoZin2 fluorescence; hits give high values; AID 1713;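 active means thallium flux slope above the same plate's solvent-only control mean plus 3 SD; inconclusive means the two replicate wells disagree; inactive means no significant difference from solvent-only control wells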
KCC2 bumet counter: bumetanide-insensitive thallium flux in KCC2 cells with ouabain, counter-screen; shares compounds with Cl transport mod; HEK293-KCC2 + bumetanide/ouabain, thallium flux FluoZin2; hits give high values; normalized thallium flux at 10 µM; 3,700 compounds, 49% hits; AID 1714;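 active means thallium entry rate above the same plate's blocked-transporter control wells by more than 3 SD; inconclusive means the two repeat wells disagree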;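 further: raw slope of fluorescence over initial fluorescence between 10 and 20 s after thallium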
KCC2 sec2: confirmation of human KCC2 transport modulators; shares compounds with Cl transport mod; HEK293-KCC2, thallium flux FluoZin2 fluorescence; actives lie on both sides; F/F0 rise rate, 10–20 s post-thallium; normalized thallium flux at 10 µM; 3,700 compounds, 23% hits; AID 1715;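 active means thallium flux slope more than 3 SD above or below the plate's solvent-only control mean, mostly below; inconclusive means the two repeat wells disagreed; inactive means no significant shift from solvent-only controls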;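 further: raw slope with 0.1% DMSO as baseline and bumetanide as block control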
HEK293 Tl flux: parental HEK flux effect, counter-screen | shares compounds with Cl transport mod | HEK293 parental cells, thallium flux FluoZin2, ouabain; baseline-ratio fluorescence slope, 10–20 s after thallium | thallium flux rate (normalised fluorescence) at 10 µM | 3,700 compounds, 46% hits;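 active means thallium flux rate significantly above the same plate's solvent-only control wells, beyond their mean plus 3 SD; inconclusive means the two replicate wells gave conflicting results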
KCC2 retest ouab: modulates human KCC2 on retest with ouabain | raw Tl+ flux slope (below DMSO = inhibition, above = activation) at 10 µM | shares compounds with Cl transport mod | HEK293-KCC2, thallium flux FluoZin2 fluorescence; bidirectional: low = inhibitor, high = activator | 3,700 compounds, 48% hits;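 active means thallium flux slope beyond 3 SD from same-plate DMSO control mean in most replicates, usually higher, sometimes lower; inconclusive means repeat tests gave conflicting results; inactive means no significant difference from controls in most replicates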;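 further: slope of initial-normalized fluorescence between seconds 10 and 20 after thallium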
HEK293 Tl flux2: acts in parental HEK cells, second KCC2 counter-screen | shares compounds with Cl transport mod | HEK293 parental, thallium flux FluoZin-2 fluorescence slope | 3,700 compounds, 33% hits | thallium flux slope at 10 µM;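 active means thallium flux slope above the same plate's solvent-control mean plus 3 SD in both duplicate wells; inconclusive means duplicate wells that disagreed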;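 further: run without ouabain in cells lacking the KCC2 cotransporter; slope of fluorescence scaled to its starting value between 10 and 20 s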
Numbers without * were called inactive; ? = inconclusive; . = no result shown.

SMILES	Cl transport mod	Efflux pump mplx	PHOSPHO1 inh	Cardio protect	Calb FLC	KCC2 secondary	KCC2 bumet counter	KCC2 sec2	HEK293 Tl flux	KCC2 retest ouab	HEK293 Tl flux2
N/C(=N\OC(=O)Cc1cccs1)c1ccccc1	0.525	0.0	19.4	-1.9	21.1	.	.	.	.	.	.
O=C(CSc1nc2ccccc2[nH]1)Nc1ccccc1F	-4.68*	0.1	-9.0	0.1	-4.3	0.00725	0.00391	0.0318	0.00735	0.0186	0.00996
O=C(NC(=S)Nc1cccnc1Cl)c1ccco1	24.9*	0.0	-17.1	-11.6	-1.9	0.0198*	0.0505*	0.0404	?	0.043*	?
CCn1cc(C(=O)N[C@H](C(=O)NCCCn2ccnc2)C(C)C)c(=O)c2cc3c(cc21)OCO3	.	-0.1	57.9	2.4	0.3	.	.	.	.	.	.
CCOc1cc(/C=C2\C(=N)N3N=C(C)SC3=NC2=O)ccc1OCCOc1cccc(OC)c1	.	0.0	-29.4	-5.5	2.5	.	.	.	.	.	.
Clc1ccccc1OCc1nn2c(-c3ccncc3)nnc2s1	-1.46	0.1	6.3	49.8	14.9	.	.	.	.	.	.
O=C(CN1CCC(NC(=O)c2cccc(F)c2)CC1)NCc1ccccc1F	.	0.0	20.7	3.0	-7.6	0.00893	0.00683	0.0307	0.00734	0.0332	0.0102
CC1CCCN(C(=O)CSc2nnc(-c3c[nH]c4ccccc34)o2)C1 (centres undefined)	-3.75*	-0.1	-8.5	0.8	-5.3	0.00562	0.00441	?	0.00764	?	0.00959
COc1ccc(C)cc1N=Nc1ccc(O)c2ncccc12	21.3*	.	-17.0	24.6	108.8*	0.0069	0.0349*	0.0389*	0.0212*	0.0352*	0.0226*
Cn1nnnc1N=N/C(=N/Nc1ccccc1)c1ccccc1	59.7*	-0.2	10.5	21.1	-9.3	0.0264*	0.094*	0.0572*	0.0444*	0.0519*	0.0448*
CC1(C)OC(=O)C2=C(C[C@@H](CCOCc3ccccc3)O[C@H]2c2ccc(F)cc2)O1	.	.	.	-0.9	.	.	.	.	.	.	.
CCCCCCCNC(=O)C1(CC2CC(c3ccc(Cl)cc3)=NO2)CCN(C(=O)c2cc(OCC)c(OCC)c(OCC)c2)CC1 (centres undefined)	.	0.0	-18.6	2.8	7.4	.	.	.	.	.	.
O=[N+]([O-])c1cccc(/C=N/NC2=NS(=O)(=O)c3ccccc32)c1	-3.76*	0.0	3.5	3.6	3.4	0.01	?	0.0306	0.00727	0.02	0.00983
CCSc1nnc(NC(=O)CSc2nccn2-c2cccc(C)c2C)s1	3.13*	0.1	47.1	.	-10.9	0.00609	0.016*	0.0335	0.015*	0.022	0.0181*
CC(=O)Nc1ccc(NC(=O)CSCc2ccccc2Cl)cc1	.	0.0	.	0.8	-8.8	.	.	.	.	.	.
O=C(Nc1nnc(-c2ccncc2)o1)c1ccc(Br)s1	4.64*	-0.1	13.9	35.7	50.8	0.0174	0.00956*	0.0308	0.014*	0.0201	0.0153*
COc1cc(OC)cc(C2=NC3(CCC(C)CC3)NC2=S)c1 (centres undefined)	17.5*	-0.2	-10.1	6.6	-7.8	0.0117	0.0194*	0.0347	0.0247*	?	0.0115
O=C1c2ccccc2C(=O)N1CCOc1ccccc1	-0.416	0.0	.	1.7	-4.0	.	.	.	.	.	.
